Where “and” joins values, the source holds several entries; their conditions need not be identical. Identical values can stand only once. Compounds without any hit were thinned out: in the full panel of roughly 83,000, 20% have a hit.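 Interpretation: 100, growth as untreated; towards 0, rising growth inhibition; 0, no net growth; 0 to -100, cell death. Compounds scoring below 10 were considered active.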 Calls of active or inactive are those of the source.

Some test systems named below: SR leukemia; RPMI-8226 leukemia; OVCAR-8 ovarian; OVCAR-5 ovarian; OVCAR-4 ovarian; SK-OV-3 ovarian; OVCAR-3 ovarian; HS 578T breast; NCI/ADR-RES ovarian; T-47D breast; MDA-MB-435 melanoma; SW-620 colon; MCF7 breast; HCT-116 colon; HCC-2998 colon; KM12 colon; IGROV1 ovarian; BT-549 breast.
What all share (assay): NCI-60 one-dose screen, 48 h (100 = growth as untreated, 0 = no growth, -100 = all killed)
Conditions in all cases: 10 µM unless noted

As to `CCN(CC)CCC(CNc1ccnc2cc(Cl)ccc12)c1ccc(OC)cc1` (stereo unspecified), the growth in the experiment with SR leukemia was -26% (active) and -16.4% (active); in the experiment on RPMI-8226 leukemia, 60.1% (inactive) and 39% (inactive); in the experiment with OVCAR-8 ovarian, 63.6% (inactive) and 46% (inactive); in the experiment on OVCAR-5 ovarian it was 76.1% (inactive) and 89.4% (inactive); in the experiment on OVCAR-4 ovarian, 29.8% (inactive) and 47.4% (inactive); in the experiment on SK-OV-3 ovarian, 92.7% (inactive) and 78.5% (inactive). In addition, the growth with OVCAR-3 ovarian was 84.3% (inactive) and 80.9% (inactive); in the experiment on HS 578T breast, 74% (inactive); in the experiment with NCI/ADR-RES ovarian, 76.7% (inactive) and 72.8% (inactive); in the experiment with T-47D breast, 57.9% (inactive) and 77.2% (inactive); in the experiment on MDA-MB-435 melanoma, 8.96% (active) and -30.1% (active); with SW-620 colon, 77.2% (inactive) and 61.2% (inactive). For the same molecule, the growth in the experiment on MCF7 breast was 80.6% (inactive) and 72.3% (inactive); in the experiment with HCT-116 colon, 46.5% (inactive) and 39.4% (inactive); in the experiment with HCC-2998 colon, 70.9% (inactive) and 52.7% (inactive); in the experiment with KM12 colon, 77.9% (inactive) and 75.8% (inactive).
As to `Oc1nc(NCCc2ccccc2)sc1/C=C1\C=Nc2ncccc21`, the growth in the experiment on SR leukemia was -1.51% (active) and 5.6% (active); in the experiment on RPMI-8226 leukemia it was 38.7% (inactive) and 39.2% (inactive); in the experiment on OVCAR-8 ovarian it was 9.67% (active) and 14% (inactive); with OVCAR-4 ovarian it was 32.3% (inactive) and 23.8% (inactive); with SK-OV-3 ovarian, 2.11% (active) and 27% (inactive); in the experiment on IGROV1 ovarian, 25.6% (inactive) and 14% (inactive). Moreover, the growth in the experiment on OVCAR-3 ovarian was 3.41% (active) and 5.65% (active); in the experiment with HS 578T breast, 8.82% (active) and 8.78% (active); in the experiment on NCI/ADR-RES ovarian it was 58.4% (inactive) and 72.9% (inactive); in the experiment on T-47D breast it was -1.34% (active) and 2.6% (active); in the experiment on BT-549 breast, 5.29% (active) and -7.9% (active); in the experiment with MDA-MB-435 melanoma, 18.5% (inactive) and 21% (inactive). Besides, the growth in the experiment with SW-620 colon is 7.8% (active) and 9.88% (active); with MCF7 breast, 2% (active) and 4% (active); in the experiment on HCT-116 colon, 5.84% (active) and 9.69% (active); in the experiment with HCC-2998 colon, 66.2% (inactive) and 53.9% (inactive); with KM12 colon, 9.25% (active) and 13.1% (inactive).
Turning to `Cc1cc(O)c2c(c1)C(=O)c1cc(O)cc(O)c1C2=O`, the growth was 108% (inactive) and 86% (inactive) with SR leukemia; 75.8% (inactive) and 74.3% (inactive) in the experiment on RPMI-8226 leukemia; 92.7% (inactive) in the experiment with OVCAR-8 ovarian; 55% (inactive) and 68.5% (inactive) with OVCAR-4 ovarian; 102% (inactive) and 84.8% (inactive) in the experiment on SK-OV-3 ovarian; 65.9% (inactive) and 101% (inactive) in the experiment with IGROV1 ovarian. The growth with OVCAR-3 ovarian was 84.1% (inactive) and 95.9% (inactive); in the experiment on HS 578T breast, 89.7% (inactive) and 88.9% (inactive); in the experiment with NCI/ADR-RES ovarian it was 91.6% (inactive) and 101% (inactive); with T-47D breast, 65% (inactive) and 73.4% (inactive); in the experiment with BT-549 breast, 84.5% (inactive) and 88.1% (inactive); in the experiment with MDA-MB-435 melanoma, 76.8% (inactive) and 83.6% (inactive). The growth is 100% (inactive) and 97.3% (inactive) in the experiment with SW-620 colon; 98.4% (inactive) and 95.1% (inactive) in the experiment on MCF7 breast; 92.9% (inactive) and 97.5% (inactive) with HCT-116 colon; 95% (inactive) and 108% (inactive) in the experiment on HCC-2998 colon; 98.1% (inactive) and 91.9% (inactive) in the experiment with KM12 colon.
Regarding `CCN(CC)CCOc1ccc2c(c1)C(=O)c1cc(OCCN(CC)CC)ccc1-2`, the growth with SR leukemia is 93% (inactive); with RPMI-8226 leukemia it was 67.1% (inactive) and 7.54% (active); in the experiment on OVCAR-8 ovarian, 46.5% (inactive) and 59.3% (inactive); with OVCAR-5 ovarian it was 108% (inactive); in the experiment on SK-OV-3 ovarian, 90% (inactive) and 87.6% (inactive); with IGROV1 ovarian, 78.3% (inactive). The growth with OVCAR-3 ovarian was 96.1% (inactive) and 70.5% (inactive); with NCI/ADR-RES ovarian, 69.7% (inactive) and 70.8% (inactive); in the experiment with T-47D breast, 111% (inactive) and 131% (inactive); in the experiment with BT-549 breast it was 96% (inactive) and 76.3% (inactive); in the experiment on SW-620 colon, 34.5% (inactive) and 26.1% (inactive); in the experiment with MCF7 breast, 30.1% (inactive) and 7.03% (active). Also, the growth in the experiment with HCT-116 colon was 44.2% (inactive) and 13.2% (inactive); in the experiment on HCC-2998 colon, 77.9% (inactive) and 56.5% (inactive); with KM12 colon it was 54.8% (inactive) and 40.4% (inactive).
With `COc1cc2c(c(OC)c1OC)-c1ccc(OC)c(=O)cc1[C@@H](NC(C)=O)CC2`, the growth was 4.98% (active) and 2.6% (active) and 5.4% (active) in the experiment on SR leukemia; 9.21% (active) and 2.34% (active) in the experiment with RPMI-8226 leukemia; 10.3% (inactive) and 14.4% (inactive) in the experiment on OVCAR-8 ovarian; 47.5% (inactive) and 20.8% (inactive) and 31.2% (inactive) with OVCAR-5 ovarian; 13.8% (inactive) and 25.8% (inactive) and 36.1% (inactive) in the experiment with SK-OV-3 ovarian; -57.4% (active) and -0.335% (active) and -49% (active) with OVCAR-3 ovarian. Further, the growth was 42.6% (inactive) and -0.967% (active) and 55.1% (inactive) in the experiment on HS 578T breast; 0.46% (active) and 8.85% (active) and -20.9% (active) in the experiment on NCI/ADR-RES ovarian; 69.8% (inactive) and 49.2% (inactive) and 70.5% (inactive) with T-47D breast; 4.27% (active) and -10% (active) and -7.06% (active) in the experiment with BT-549 breast; -49.9% (active) and -0.781% (active) and -50.8% (active) with MDA-MB-435 melanoma; 23.7% (inactive) and 18.3% (inactive) and 26.4% (inactive) in the experiment on SW-620 colon. Moreover, the growth in the experiment with MCF7 breast is 15.1% (inactive) and 15.6% (inactive) and 11.7% (inactive); in the experiment on HCT-116 colon it was 1.53% (active) and 0.462% (active) and 0.179% (active); in the experiment with HCC-2998 colon, 3.25% (active) and 13.4% (inactive) and -59% (active); in the experiment with KM12 colon, -6.61% (active) and 2.96% (active) and -29.9% (active).

For the origin of these results see PubChem BioAssay (NCI).
